# Data taken from PubChem BioAssay (EPA / NIEHS).
# The source made the active and inactive calls. How the source made its calls: active means hit-call score of the fitted dose curve at least 0.9, where 1 is the maximum; inactive means score below 0.9.
# How the values were obtained:
# Settings in all cases: mRNA level, 48 h; actives raise or lower the signal
# [1] = read-out: Tumor necrosis factor receptor superfamily member 6 (Homo sapiens) (UniProt P25445); assay: LTEA_HepaRG_FAS: Life Technologies and Expression Analysis (LTEA) Assay for Fas cell surface death receptor (FAS) using HepaRG (AID 2283447)
# Summary of the method: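 Differentiated HepaRG cells in serum-free induction medium were exposed 48 h to 8 half-log concentrations up to 100 uM in 0.5% DMSO, in duplicate. FAS mRNA was measured by qRT-PCR normalised to ACTB, GAPDH and POLR2A; bidirectional fit versus DMSO.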
# [2] = read-out: Fatty acid synthase (Homo sapiens) (UniProt P49327); assay: LTEA_HepaRG_FASN: Life Technologies and Expression Analysis (LTEA) Assay for Fatty Acid Synthase (FASN) using HepaRG (AID 2283448)
# Summary of the method: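 Transcript-level assay: HepaRG liver cells are treated for 48 h across an eight-point range topping at 100 uM, and FASN mRNA, normalized to three housekeeping genes, is compared with DMSO controls in both directions.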
# [3] = read-out: Cyclin D2 (CCND2), CCND2 (gene 894); assay: LTEA_HepaRG_CCND2: Life Technologies and Expression Analysis (LTEA) Assay for Cyclin D2 (CCND2) using HepaRG (AID 2283449);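 further: CCND2 transcript measured by TaqMan qRT-PCR and normalised to three housekeeping genes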
# Summary of the method: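 Chemicals in 0.5% DMSO, eight half-log concentrations from 100 uM top, were applied in duplicate for 48 h to human HepaRG cells in serum-free induction medium. CCND2 mRNA by TaqMan qRT-PCR, normalised to ACTB/GAPDH/POLR2A; bidirectional fit versus DMSO.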
# [4] = read-out: Cyclin Dependent Kinase Inhibitor 1A (CDKN1A), CDKN1A (gene 1026); assay: LTEA_HepaRG_CDKN1A: Life Technologies and Expression Analysis (LTEA) Assay for Cyclin Dependent Kinase Inhibitor 1A (CDKN1A) using HepaRG (AID 2283450)
# Summary of the method: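 Differentiated HepaRG cells in serum-free induction medium, exposed 48 h in duplicate to eight half-log concentrations up to 100 uM in 0.5% DMSO. mRNA measured by TaqMan qRT-PCR, normalized to ACTB, GAPDH, POLR2A; bidirectional fit versus DMSO.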
# [5] = read-out: Cyclin D1 (CCND1), CCND1 (gene 595); assay: LTEA_HepaRG_CCND1: Life Technologies and Expression Analysis (LTEA) Assay for Cyclin D1 (CCND1) using HepaRG (AID 2283451);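 on AC50: TaqMan qRT-PCR transcript level normalised to ACTB GAPDH and POLR2A housekeeping genes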
# Summary of the method: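 Differentiated HepaRG cells exposed 48 h in serum-free induction medium to eight half-log concentrations from 100 uM top, 0.5% DMSO, duplicates. CCND1 mRNA measured by Fluidigm TaqMan qRT-PCR, normalised to ACTB, GAPDH, POLR2A; bidirectional fit.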
# [6] = read-out: catalase (CAT), CAT (gene 847); assay: LTEA_HepaRG_CAT: Life Technologies and Expression Analysis (LTEA) Assay for catalase (CAT) using HepaRG (AID 2283452);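 on AC50: TaqMan qRT-PCR signal normalized to ACTB GAPDH and POLR2A housekeeping genes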
# Summary of the method: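 HepaRG cells in serum-free induction medium, 0.5% DMSO vehicle, exposed 48 h in duplicate over 8 half-log concentrations from 100 uM. CAT mRNA measured by qRT-PCR, normalized to ACTB, GAPDH, POLR2A; bidirectional fit versus DMSO.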
# [7] = read-out: flavin-containing dimethylaniline monooxygenases 3 (FMO3), FMO3 (gene 2328); assay: LTEA_HepaRG_FMO3: Life Technologies and Expression Analysis (LTEA) Assay for flavin-containing dimethylaniline monooxygenases 3 (FMO3) using HepaRG (AID 2283453)
# Summary of the method: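 HepaRG, 48 h exposure, 8-pt half-log series from 100 uM, 0.5% DMSO vehicle, duplicates; FMO3 transcript by Fluidigm TaqMan qRT-PCR, housekeeping-normalized; gain/loss fit vs DMSO.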
# [8] = read-out: Cytochrome P450 (CYP1A1), CYP1A1 (gene 1543); assay: LTEA_HepaRG_CYP1A1: Life Technologies and Expression Analysis (LTEA) Assay for Cytochrome P450 (CYP1A1) using HepaRG (AID 2283454)
# Summary of the method: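 Differentiated human HepaRG cells, after 48 h plating, exposed in duplicate for 48 h in serum-free induction medium to 8 half-log concentrations up to 100 uM in 0.5% DMSO. CYP1A1 mRNA by qRT-PCR, normalized to ACTB/GAPDH/POLR2A; bidirectional fit versus DMSO.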
# [9] = read-out: CFLAR gene, CFLAR (gene 8837); assay: LTEA_HepaRG_CFLAR: Life Technologies and Expression Analysis (LTEA) Assay for CFLAR gene using HepaRG (AID 2283455)
# Summary of the method: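 Differentiated HepaRG cells in serum-free induction medium were exposed 48 h in duplicate to eight half-log concentrations up to 100 uM in 0.5% DMSO; mRNA measured by TaqMan qRT-PCR, normalized to ACTB, GAPDH, POLR2A; bidirectional fitting versus DMSO.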
# [10] = read-out: growth arrest and DNA damage 45 (GADD45A), GADD45A (gene 1647); assay: LTEA_HepaRG_GADD45A: Life Technologies and Expression Analysis (LTEA) Assay for growth arrest and DNA damage 45 (GADD45A) using HepaRG (AID 2283458)
# Summary of the method: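 Human HepaRG liver cells are treated in duplicate for 48 h with chemicals in 0.5% DMSO, highest concentration 100 uM. Expression is read by qRT-PCR and analyzed in both directions against vehicle.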
# [11] = read-out: Forkhead box O3 (FOXO3), FOXO3 (gene 2309); assay: LTEA_HepaRG_FOXO3: Life Technologies and Expression Analysis (LTEA) Assay for Forkhead box O3 (FOXO3) using HepaRG (AID 2283459)
# Summary of the method: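 Differentiated human HepaRG cells, 48 h post-plating, exposed in duplicate for 48 h in serum-free induction medium; 8-point half-log series from 100 uM in 0.5% DMSO. FOXO3 mRNA by TaqMan qRT-PCR, normalized to ACTB/GAPDH/POLR2A; bidirectional fit versus DMSO.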
# [12] = read-out: ABC Transporter (ABCB1), ABCB1 (gene 5243); assay: LTEA_HepaRG_ABCB1: Life Technologies and Expression Analysis (LTEA) Assay for ABC Transporter (ABCB1) using HepaRG (AID 2283460)
# Summary of the method: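 HepaRG cells exposed in duplicate for 48 h in serum-free induction medium to eight half-log concentrations up to 100 uM in 0.5% DMSO. ABCB1 mRNA quantified by qRT-PCR, normalised to ACTB, GAPDH and POLR2A; fitted bidirectionally versus DMSO.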
# [13] = read-out: growth arrest and DNA damage 45 (GADD45B), GADD45B (gene 4616); assay: LTEA_HepaRG_GADD45B: Life Technologies and Expression Analysis (LTEA) Assay for growth arrest and DNA damage 45 (GADD45B) using HepaRG (AID 2283461)
# Summary of the method: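 Differentiated human HepaRG cells in serum-free induction medium exposed 48 h in duplicate to eight concentrations, top 100 uM, half-log steps, 0.5% DMSO. GADD45B mRNA by TaqMan qRT-PCR, normalized to ACTB, GAPDH, POLR2A; bidirectional fit versus DMSO.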
# [14] = read-out: ABC Transporter (ABCC3), ABCC3 (gene 8714); assay: LTEA_HepaRG_ABCC3: Life Technologies and Expression Analysis (LTEA) Assay for ABC Transporter (ABCC3) using HepaRG (AID 2283462)
# Summary of the method: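 Differentiated human HepaRG cells exposed 48 h in serum-free induction medium, 0.5% DMSO vehicle, 8-point half-log series to 100 uM in duplicate. ABCC3 mRNA by qRT-PCR, normalised to ACTB, GAPDH, POLR2A; bidirectional fit vs DMSO.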
# [15] = read-out: Forkhead box O1 (FOXO1), FOXO1 (gene 2308); assay: LTEA_HepaRG_FOXO1: Life Technologies and Expression Analysis (LTEA) Assay for Forkhead box O1 (FOXO1) using HepaRG (AID 2283456)
# Summary of the method: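 Differentiated HepaRG cells, in serum-free induction medium with 0.5% DMSO, exposed 48 h in duplicate to 8-point half-log series from 100 uM. FOXO1 mRNA measured by TaqMan qRT-PCR, normalized to ACTB, GAPDH, POLR2A; bidirectional fit versus DMSO.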
# Sequence of Fatty acid synthase (Homo sapiens) (P49327 whole entry, looked up): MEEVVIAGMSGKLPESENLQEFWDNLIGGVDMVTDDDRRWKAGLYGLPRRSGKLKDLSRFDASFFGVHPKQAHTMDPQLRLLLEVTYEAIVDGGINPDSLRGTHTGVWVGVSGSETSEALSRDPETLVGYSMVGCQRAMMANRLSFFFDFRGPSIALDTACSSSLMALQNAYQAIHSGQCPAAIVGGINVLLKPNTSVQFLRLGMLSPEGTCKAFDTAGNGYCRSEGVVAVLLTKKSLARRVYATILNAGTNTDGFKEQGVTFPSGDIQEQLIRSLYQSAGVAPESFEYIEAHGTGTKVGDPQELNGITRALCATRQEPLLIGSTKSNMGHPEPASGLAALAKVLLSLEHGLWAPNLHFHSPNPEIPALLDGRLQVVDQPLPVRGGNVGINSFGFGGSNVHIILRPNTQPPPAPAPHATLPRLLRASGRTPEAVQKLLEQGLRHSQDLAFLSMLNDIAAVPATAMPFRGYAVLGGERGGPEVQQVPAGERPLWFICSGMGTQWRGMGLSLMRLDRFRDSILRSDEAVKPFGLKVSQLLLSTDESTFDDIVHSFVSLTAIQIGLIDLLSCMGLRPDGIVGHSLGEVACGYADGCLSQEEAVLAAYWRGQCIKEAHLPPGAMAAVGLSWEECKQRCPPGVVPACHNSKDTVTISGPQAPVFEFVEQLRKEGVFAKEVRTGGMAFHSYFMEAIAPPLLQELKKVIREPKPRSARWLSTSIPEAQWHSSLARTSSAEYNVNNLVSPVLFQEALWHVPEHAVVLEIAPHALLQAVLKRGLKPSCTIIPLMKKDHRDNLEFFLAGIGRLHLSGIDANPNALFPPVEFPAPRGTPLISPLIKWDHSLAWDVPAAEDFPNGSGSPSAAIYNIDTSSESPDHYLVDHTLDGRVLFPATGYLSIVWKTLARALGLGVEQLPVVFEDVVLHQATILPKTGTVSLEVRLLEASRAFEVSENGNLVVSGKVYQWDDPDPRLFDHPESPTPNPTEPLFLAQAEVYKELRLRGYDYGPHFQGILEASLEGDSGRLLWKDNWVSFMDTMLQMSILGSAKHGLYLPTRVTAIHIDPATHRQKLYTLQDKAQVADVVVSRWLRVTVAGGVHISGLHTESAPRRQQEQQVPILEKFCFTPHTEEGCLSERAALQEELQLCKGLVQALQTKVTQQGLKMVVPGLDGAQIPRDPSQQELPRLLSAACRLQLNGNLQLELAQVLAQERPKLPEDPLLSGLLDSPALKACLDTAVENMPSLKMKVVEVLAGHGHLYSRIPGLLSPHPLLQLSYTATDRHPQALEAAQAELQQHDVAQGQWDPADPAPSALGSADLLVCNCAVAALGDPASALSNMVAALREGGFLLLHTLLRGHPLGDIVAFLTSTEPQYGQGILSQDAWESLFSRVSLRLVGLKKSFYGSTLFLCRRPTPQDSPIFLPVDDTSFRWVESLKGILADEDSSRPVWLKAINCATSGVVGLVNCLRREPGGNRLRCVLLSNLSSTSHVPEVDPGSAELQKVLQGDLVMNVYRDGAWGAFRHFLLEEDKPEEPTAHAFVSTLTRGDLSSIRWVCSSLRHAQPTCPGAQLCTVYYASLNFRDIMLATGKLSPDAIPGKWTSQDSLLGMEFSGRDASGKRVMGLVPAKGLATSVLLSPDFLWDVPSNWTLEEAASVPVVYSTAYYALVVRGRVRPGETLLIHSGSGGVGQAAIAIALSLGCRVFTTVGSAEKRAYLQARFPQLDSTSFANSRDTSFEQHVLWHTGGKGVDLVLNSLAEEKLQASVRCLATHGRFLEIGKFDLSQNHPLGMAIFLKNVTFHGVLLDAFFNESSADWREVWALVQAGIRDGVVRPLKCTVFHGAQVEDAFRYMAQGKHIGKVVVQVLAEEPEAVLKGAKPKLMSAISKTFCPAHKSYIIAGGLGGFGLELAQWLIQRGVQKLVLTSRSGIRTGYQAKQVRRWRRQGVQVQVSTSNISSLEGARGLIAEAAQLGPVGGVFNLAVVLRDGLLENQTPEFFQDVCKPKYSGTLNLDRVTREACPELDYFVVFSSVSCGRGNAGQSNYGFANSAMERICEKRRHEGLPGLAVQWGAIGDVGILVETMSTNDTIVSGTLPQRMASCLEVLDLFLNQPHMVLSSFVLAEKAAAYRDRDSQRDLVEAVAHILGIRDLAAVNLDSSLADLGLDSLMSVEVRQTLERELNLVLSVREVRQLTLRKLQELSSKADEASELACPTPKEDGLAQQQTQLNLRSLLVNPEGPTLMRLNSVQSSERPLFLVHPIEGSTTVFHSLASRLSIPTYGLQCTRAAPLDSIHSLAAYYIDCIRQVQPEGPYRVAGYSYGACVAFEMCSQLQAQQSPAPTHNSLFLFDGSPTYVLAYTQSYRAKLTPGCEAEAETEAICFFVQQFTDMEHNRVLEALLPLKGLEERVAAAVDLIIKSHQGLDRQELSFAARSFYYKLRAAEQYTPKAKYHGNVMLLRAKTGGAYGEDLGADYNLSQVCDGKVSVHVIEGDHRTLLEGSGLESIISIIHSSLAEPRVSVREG
smiles,measurement,setting,value
CCNc1ccccc1,outcome,[1],inactive
same,outcome,[2],inactive
same,outcome,[3],inactive
same,outcome,[4],inactive
same,outcome,[5],inactive
same,outcome,[6],inactive
same,outcome,[7],inactive
same,AC50,[8],9.94 µM (active)
same,outcome,[9],inactive
same,outcome,[10],inactive
same,outcome,[11],inactive
same,outcome,[12],inactive
same,outcome,[13],inactive
same,outcome,[14],inactive
CC(C)=CCC/C(C)=C/CO,outcome,[1],inactive
same,outcome,[2],inactive
same,outcome,[3],inactive
same,outcome,[4],inactive
same,outcome,[5],inactive
same,outcome,[6],inactive
same,outcome,[7],inactive
same,outcome,[9],inactive
same,outcome,[10],inactive
same,outcome,[11],inactive
same,outcome,[12],inactive
same,outcome,[13],inactive
same,outcome,[14],inactive
CCCN(C1CCN(C(=O)C2CCNCC2)CC1)[C@@H]1CCc2ccc(OC)cc2C1,outcome,[1],inactive
same,AC50,[2],80.6 µM (active)
same,outcome,[3],inactive
same,outcome,[4],inactive
same,AC50,[5],50 µM (active)
same,AC50,[6],50.1 µM (active)
same,AC50,[7],57.5 µM (active)
same,outcome,[8],inactive
same,AC50,[9],50 µM (active)
same,AC50,[15],50 µM (active)
same,outcome,[10],inactive
same,AC50,[11],27.6 µM (active)
same,AC50,[12],15.2 µM (active)
same,outcome,[13],inactive
same,AC50,[14],42.9 µM (active)
CCn1nc(Cc2ccccc2)cc1C1CCN(C[C@H]2C[C@H](N(C)[C@@H](C(=O)O)C(C)C)C[C@@H]2c2cccc(F)c2)CC1,outcome,[1],inactive
same,outcome,[2],inactive
same,outcome,[3],inactive
same,outcome,[4],inactive
same,outcome,[5],inactive
same,outcome,[6],inactive
same,AC50,[7],50 µM (active)
same,AC50,[8],83.9 µM (active)
same,outcome,[9],inactive
same,outcome,[10],inactive
same,outcome,[11],inactive
same,outcome,[12],inactive
same,outcome,[13],inactive
same,AC50,[14],50 µM (active)
COCCOc1cc2cc(C(=O)NC3CCN(C(C)C)CC3)n(CC(=O)Nc3ccc(Cl)cn3)c2cn1,outcome,[1],inactive
same,AC50,[2],32.5 µM (active)
same,outcome,[3],inactive
same,outcome,[4],inactive
same,AC50,[5],45 µM (active)
same,AC50,[6],45 µM (active)
same,AC50,[7],53.3 µM (active)
same,AC50,[8],2.09 µM (active)
same,AC50,[9],31.4 µM (active)
same,outcome,[10],inactive
same,AC50,[11],11.6 µM (active)
same,AC50,[12],20.6 µM (active)
same,outcome,[13],inactive
same,AC50,[14],45 µM (active)
O=C(OC[C@H]1O[C@@H](OC(=O)c2cc(O)c(O)c(OC(=O)c3cc(O)c(O)c(O)c3)c2)[C@H](OC(=O)c2cc(O)c(O)c(OC(=O)c3cc(O)c(O)c(O)c3)c2)[C@@H](OC(=O)c2cc(O)c(O)c(OC(=O)c3cc(O)c(O)c(O)c3)c2)[C@@H]1OC(=O)c1cc(O)c(O)c(OC(=O)c2cc(O)c(O)c(O)c2)c1)c1cc(O)c(O)c(OC(=O)c2cc(O)c(O)c(O)c2)c1,AC50,[1],7.03 µM (active)
same,AC50,[2],15.2 µM (active)
same,outcome,[3],inactive
same,outcome,[4],inactive
same,AC50,[6],15.2 µM (active)
same,AC50,[7],9.23 µM (active)
same,AC50,[8],9.36 µM (active)
same,outcome,[9],inactive
same,outcome,[15],inactive
same,AC50,[10],3.26 µM (active)
same,outcome,[11],inactive
same,outcome,[12],inactive
same,outcome,[13],inactive
same,AC50,[14],9.66 µM (active)
O=C(O)c1cccc(Oc2ccccc2)c1,outcome,[1],inactive
same,outcome,[2],inactive
same,outcome,[3],inactive
same,outcome,[4],inactive
same,outcome,[5],inactive
same,outcome,[6],inactive
same,outcome,[7],inactive
same,AC50,[8],37.9 µM (active)
same,outcome,[9],inactive
same,outcome,[15],inactive
same,outcome,[10],inactive
same,outcome,[11],inactive
same,outcome,[12],inactive
same,outcome,[13],inactive
same,outcome,[14],inactive
O=C1CCCCCN1,outcome,[1],inactive
same,outcome,[2],inactive
same,outcome,[3],inactive
same,outcome,[4],inactive
same,outcome,[5],inactive
same,outcome,[6],inactive
same,outcome,[7],inactive
same,outcome,[8],inactive
same,outcome,[9],inactive
same,outcome,[15],inactive
same,outcome,[10],inactive
same,outcome,[11],inactive
same,outcome,[12],inactive
same,outcome,[13],inactive
same,outcome,[14],inactive
